The text below walks through data of PubChem BioAssay AID1565 (Sanford-Burnham Center for Chemical Genomics, 2009).

What is called inhibition is the drop in the measured response relative to a control, in per cent.

The campaign covered roughly 290,000 compounds. About 3,200 (1.1%) were called active. Only a selection was taken, and actives are over-represented in it overall. Unmarked numbers belong to inactive results. No stated cut-off is given here; in the data, active means inhibition above about 60%; inactive means the rest.

This test deals with Phosphoethanolamine/phosphocholine phosphatase (Homo sapiens) (UniProt Q8TCT1). Description: PubChem AID 1565. The settings on record: recombinant PHOSPHO1, absorbance phosphatase assay; at 13.3 µM; stronger effect = higher value.
Phosphoethanolamine/phosphocholine phosphatase (Homo sapiens), sequence (Q8TCT1 whole entry, looked up): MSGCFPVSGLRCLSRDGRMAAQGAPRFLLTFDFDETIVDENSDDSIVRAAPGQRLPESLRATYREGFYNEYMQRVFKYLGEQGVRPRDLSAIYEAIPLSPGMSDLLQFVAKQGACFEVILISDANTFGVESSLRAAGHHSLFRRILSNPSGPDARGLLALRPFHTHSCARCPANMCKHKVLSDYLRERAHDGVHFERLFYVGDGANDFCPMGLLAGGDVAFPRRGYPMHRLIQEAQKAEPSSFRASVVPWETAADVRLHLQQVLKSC
Consider `CCc1ccc(-c2nc(SCC(=O)NC3CCCC3)n[nH]2)cc1`, for which the inhibition is 19.2%.

Regarding `CC1(C)Oc2ccc3ccc(=O)oc3c2/C(=N/O)C1=O`, the inhibition was 50.4%.

Consider `Cc1cc(NC(=O)CSc2nc3cc(Cl)ccc3c(=O)n2Cc2ccco2)no1`, for which the inhibition is 12.3%.

In the case of `O=C(C1CCCN(S(=O)(=O)c2ccc([N+](=O)[O-])cc2)C1)N1CCCCC1` (stereo not drawn), the inhibition is 52.6%.

Turning to `CC1CCCC(NC(=O)CSc2nccn2C)C1C` (stereo not drawn), the inhibition was 92.3% (active).

`Cc1cc(C)c(SCCc2ccncc2)c(C)c1`: the inhibition was 24.1%.

In the case of `CCOc1ccc(OCc2ccc(C(=O)N(C)c3ccccc3)o2)cc1`, the inhibition was 18.7%.

With `COc1cc(CC(=O)NCc2cccs2)cc(OC)c1OC`, the inhibition was 1%.

Consider `Cc1ccc(N(CC(=O)NCC2CCCO2)C(=O)CNS(=O)(=O)c2ccc(Cl)cc2)cc1` (stereo not drawn), for which the inhibition is 32.5%.

On to `Oc1c(C(c2ccco2)N2CCC3(CC2)OCCO3)sc2ncnn12` (stereo not drawn), for which the inhibition was 95.9% (active).

Take `C/C(=N/NC(=O)c1ccc(NC(=O)c2ccc(F)cc2)cc1)c1ccccc1`: the inhibition is -99%.

On to `COc1ccc2c(c1)c1nc3n(c(=O)c1n2CC(=O)Nc1ccccc1)CCS3`, for which the inhibition was -27.3%.

Regarding `COC(=O)c1sc(=S)n(-c2ccc(Cl)cc2)c1C`, the inhibition was -2.1%.

Regarding `CCCCC(=O)Nc1nc(C)c(-c2csc(Nc3ccc(Cl)cc3)n2)s1`, the inhibition is 28.7%.

As for `C/C(=N\NC(=O)c1ccc2ccccc2c1)c1cccnc1`, the inhibition was -19.7%.

As for `COc1cc(C(=O)OC2CCOC2=O)c([N+](=O)[O-])cc1OC` (stereo not drawn), the inhibition is 32.3%.

Consider `Cc1occc1C(=O)N/N=C/c1ccc(-c2cccc([N+](=O)[O-])c2)o1`, for which the inhibition was 40.3%.

As to `Cc1cnc(NC(=O)c2ccc(Cl)nc2)s1`, the inhibition is -16.6%.

Consider `Cn1c(SCC(=O)N2CCCC2)nnc1-c1ccc2c(c1)OCO2`, for which the inhibition was 35%.

Turning to `O=C(C1CC1)N1N=C2CCCCC2C1(O)C(F)(F)F` (stereo not drawn), the inhibition was 60.9% (active).

`CC1Sc2ccc(S(=O)(=O)CCC(=O)NCc3ccccc3Cl)cc2NC1=O` (stereo not drawn): the inhibition is -22.3%.

For `Cc1ccc2c(CSc3nncs3)cc(=O)oc2c1`, the inhibition is 76.1% (active).

As to `Cc1cc(C)n2nc(C(=O)NC(C)(C)C)nc2n1`, the inhibition is 27%.

For the molecule `Cc1onc(-c2ccccc2)c1C(=O)NNC(=S)NC(=O)c1ccc(F)cc1`, the inhibition is -4.5%.

Regarding `CC(C)CC(CCc1ccccc1)OS(N)(=O)=O` (stereo not drawn), the inhibition is 4%.

`CS(=O)(=O)c1sc2nc(-c3ccccc3)cc(-c3ccccc3)c2c1N`: the inhibition was 94.5% (active).

For the molecule `Cc1cc(/C=N/Nc2ccc([N+](=O)[O-])cn2)c(C)n1-c1cccc(C(=O)O)c1`, the inhibition is 15.9%.

As for `CCOC(=O)N1CCN(CC(=O)Nc2ccc(F)cc2)CC1`, the inhibition was 60.1% (active).
